Results reported in the supplement of paper PMC4166925.
± gives the standard deviation of the averaged measurements. The full ranking holds about 33,000 sequences; the median of “E-score (dimensionless, -0.5 to 0.5)” is about -0.046, and the highest 2% start at about 0.36. The full list was thinned out, with the highest values kept by preference.

tested on: T1, SpTbr T-box DNA-binding domain (GST fusion); experiment: PBM E-score of 8-mer (E-score (dimensionless, -0.5 to 0.5)); Tbr is Tbrain of the sea star Patiria miniata (Pm) or the sea urchin Strongylocentrotus purpuratus (Sp); higher = stronger binding preference; conditions: the construct has about 5 more residues each side
T1 sequence: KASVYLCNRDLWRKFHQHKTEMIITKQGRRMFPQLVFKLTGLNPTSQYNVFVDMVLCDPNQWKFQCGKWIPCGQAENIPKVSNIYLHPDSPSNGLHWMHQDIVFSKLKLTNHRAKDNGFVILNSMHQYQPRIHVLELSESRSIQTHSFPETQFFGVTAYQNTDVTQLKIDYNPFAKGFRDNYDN
Method in brief: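 Each ungapped 8-mer received an enrichment E-score from the Universal PBM Analysis Suite, averaged over duplicate arrays. The proteins were Tbr T-box DNA-binding domains, covering the whole T-box plus about five flanking residues, fused to GST and expressed in BL21 E. coli at 20 °C before glutathione affinity purification. Universal Agilent oligonucleotide arrays were made double-stranded by primer extension and incubated with 200 nM protein in PBS (pH 7.5). The arrays were then scanned and quantified, and every 8-mer was scored from probe intensities.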

Sequence | PBM E-score of 8-mer
AGCAAAAG | -0.191 ± 0.046
CAAGTGCC | 0.266 ± 0.0062
TCCACGGA | -0.0375 ± 0.11
ACGCCAAC | 0.144 ± 0.021
CGCCCAGA | 0.0494 ± 0.0041
AACAACAC | 0.373 ± 0.013
CCCACGCC | 0.163 ± 0.014
AGTGTGAG | 0.4646 ± 0.0021
GGTTCACA | 0.3973 ± 0.0018
CATGTGAG | 0.137 ± 0.0055
TATTGCCA | 0.0232 ± 0.0082
TGCACCCA | -0.00634 ± 0.056
CTGTGAAG | 0.296 ± 0.027
AATAGCCC | -0.194 ± 0.016
ATCGCCTC | 0.169 ± 0.061
GCTGTTAC | 0.0324 ± 0.031
TACACCTA | 0.377 ± 0.0086
AGGTAAAA | -0.0157 ± 0.037
AACACATG | 0.336 ± 0.046
AGATGTCC | -0.309 ± 0.003
GTGTGACA | 0.457 ± 0.0047
ACGTGCGG | 0.206 ± 0.011
GGTGAAAA | 0.126 ± 0.095
CATAGAGA | -0.161 ± 0.012

Sequence | PBM E-score of 8-mer
AGCTAACG | 0.236 ± 0.016
AAGCGCGC | 0.0762 ± 0.0076
GTTCCTCA | -0.0698 ± 0.064
CATGTCGA | -0.0673 ± 0.11
GGCAGGGA | -0.182 ± 0.062
GGTGTTAC | 0.4612 ± 0.0021
CAGGTGCA | 0.265 ± 0.028
AAACCTGA | -0.00426 ± 0.071
ACCTACTA | 0.17 ± 0.057
AAGGTGGC | 0.372 ± 0.0085
AGTGATAA | 0.278 ± 0.067
GATAGCCC | -0.217 ± 0.0042
ATGTGGGA | 0.234 ± 0.041
GTCCAGCA | -0.295 ± 0.06
GAACTAAC | 0.135 ± 0.023
ATTCGCAA | 0.29 ± 0.016
CCACCCTA | 0.0825 ± 0.11
CCTTTGAG | -0.17 ± 0.018
GCAGCCCC | -0.15 ± 0.027
AATGGCTG | -0.183 ± 0.012
GGTGACCA | 0.075 ± 0.05
ACGTGTGG | 0.416 ± 0.00045
ACGTGCGA | 0.4353 ± 0.0022
AAAGTGGC | 0.205 ± 0.025

Sequence | PBM E-score of 8-mer
GAACGAGC | -0.187 ± 0.063
GGCCACTA | -0.0216 ± 0.031
AACGAGCG | 0.0213 ± 0.0072
CACTTGCG | 0.387 ± 0.026
GTTTCACA | 0.38 ± 0.012
GGTAACAC | 0.435 ± 0.0032
ACACCTTC | 0.4746 ± 0.0017
AGTGTTAC | 0.3741 ± 0.0036
CTCCGGCA | 0.0686 ± 0.041
GGCGTTAA | 0.387 ± 0.0042
CTGGCACC | 0.367 ± 0.018
CAGCGTGG | -0.111 ± 0.012
GAGCGCGA | 0.279 ± 0.053
ATTTCACA | 0.4303 ± 0.0022
CCCGCCTA | -0.0474 ± 0.13
AACCTGGC | 0.0794 ± 0.017
CCCACTTC | 0.171 ± 0.018
CAGCGCAG | -0.14 ± 0.069
CCACCTAC | 0.248 ± 0.043
CCCGTTAC | -0.0493 ± 0.068
AACCTCTG | -0.137 ± 0.075
CGAACGAG | 0.0552 ± 0.067
TAAGAACA | -0.0304 ± 0.082
ACACTTAT | 0.402 ± 0.0068

Sequence | PBM E-score of 8-mer
CCTGGGAG | 0.0895 ± 0.0077
GCCGTGAC | 0.199 ± 0.011
ATGTCTAG | -0.0188 ± 0.02
GAATTGAA | -0.177 ± 0.099
GAGATTGC | 0.116 ± 0.014
CTTCTCAA | 0.0891 ± 0.045
ACGTGCCA | 0.361 ± 0.033
CGGGTGTC | 0.3608 ± 0.0021
CACACTCC | 0.402 ± 0.0059
ACAACGAT | -0.00065 ± 0.016
CAACAAGG | 0.0674 ± 0.0062
CGTATCTC | -0.174 ± 0.0059
GCACGTGC | 0.312 ± 0.081
CGTGTTGA | 0.3014 ± 0.0019
AGCAACAA | 0.1945 ± 0.00053
GGAAGCAA | -0.216 ± 0.074
ACACATTA | 0.291 ± 0.031
CGTTAACG | 0.372 ± 0.0041
CAGTTCTC | 0.143 ± 0.053
CTGCGTGA | 0.172 ± 0.033
CGCAAGAC | 0.07366 ± 4.2e-05
CGCTACCA | 0.271 ± 0.0082
AACACATT | 0.383 ± 0.024
TAGCGCGA | 0.3785 ± 0.0014

Sequence | PBM E-score of 8-mer
ACAGGTGC | 0.436 ± 0.013
ATCCACAC | 0.357 ± 0.0097
CAAGCTAC | -0.147 ± 0.014
CTGCCAAG | 0.105 ± 0.03
AGGCGTGC | 0.236 ± 0.052
TCACACAA | 0.435 ± 0.0069
TGAGCCAA | -0.229 ± 0.019
AGAAGGTA | -0.167 ± 0.031
CGGCGTGC | 0.00958 ± 0.15
AGCGTCCC | -0.148 ± 0.0096
ACGCTTAA | 0.11 ± 0.0092
GTCGCGAC | 0.362 ± 0.019
GGTGTCAC | 0.475 ± 0.0052
TGTGTGAA | 0.4829 ± 0.004
GCCCCAAC | 0.133 ± 0.059
AACGGGAT | -0.0959 ± 0.041
AGTGCCAA | 0.359 ± 0.0081
GTGTGTAA | 0.27 ± 0.0036
GTCACGCA | 0.279 ± 0.017
AACCTCGC | 0.152 ± 0.055
ATTCACGG | 0.259 ± 0.00064
AAGGGAGA | -0.13 ± 0.033
GGTGATAA | 0.37553 ± 0.00031
ATGCTTCG | 0.0174 ± 0.071

Sequence | PBM E-score of 8-mer
AGATTTCA | -0.0179 ± 0.064
AGTCACAC | 0.457 ± 0.0049
AACTGGTG | 0.188 ± 0.02
AGGCCTAT | -0.196 ± 0.034
GTAGCTTA | -0.0295 ± 0.0053
ACGTGCCG | 0.199 ± 0.058
GGTGCAAC | 0.176 ± 0.012
ACAGCCCT | -0.109 ± 0.054
AGACTTTG | -0.0212 ± 0.042
CAACCTGA | -0.0529 ± 0.059
CCGATCAA | 0.0887 ± 0.014
ATGTGCGC | 0.211 ± 0.054
CAAGTGTC | 0.351 ± 0.012
ACGCTACG | 0.102 ± 0.023
CGCATAGA | -0.0202 ± 0.12
CCGTTAAC | 0.228 ± 0.007
ATGTGCCC | -0.0447 ± 0.038
CGCCCGTC | 0.0569 ± 0.029
GCTGTGAC | 0.161 ± 0.042
ATTCACAA | 0.299 ± 0.061
CGCTTCAC | 0.235 ± 0.042
CACTCGGC | 0.143 ± 0.021
ACGATGGA | -0.0806 ± 0.066
ATTCACGA | 0.288 ± 0.047

Sequence | PBM E-score of 8-mer
GTTGTCGA | 0.271 ± 0.0066
GATTCGCA | 0.327 ± 0.014
AATGACAG | 0.0199 ± 0.049
CTGAAAGC | -0.193 ± 0.033
CATCGCGC | 0.259 ± 0.032
CTACTTGA | 0.0916 ± 0.062
AGGCATTG | -0.17 ± 0.042
CACCTACG | 0.373 ± 0.0055
CTGTTGTA | 0.0999 ± 0.01
ATGCACGC | -0.0415 ± 0.12
ACGCAAGC | -0.101 ± 0.061
CCACTTGC | 0.192 ± 0.049
GCCCGTCC | -0.216 ± 0.0065
ATGCGATA | 0.0476 ± 0.028
AGACTTAT | 0.00662 ± 0.019
AGAGGTGC | 0.394 ± 0.014
CGCACCGC | 0.228 ± 0.031
GCCTGTGA | 0.187 ± 0.0033
CACCTATA | 0.392 ± 0.015
GCAGCCAC | 0.126 ± 0.026
CTAGCTAA | 0.041 ± 0.025
AATAGGTA | -0.0758 ± 0.075
GTTGCGAA | 0.393 ± 0.0099
GGGTGCCA | 0.3739 ± 0.003

Sequence | PBM E-score of 8-mer
GCAGCGCC | 0.189 ± 0.062
CACCTCGG | 0.402 ± 0.0072
GCACATCC | 0.137 ± 0.0032
CGTCACAG | 0.232 ± 0.0032
TAGTGCGA | 0.4025 ± 0.0017
AGGGCGTG | 0.281 ± 0.01
TACCTCAA | -0.13 ± 0.045
GTTCAACA | -0.118 ± 0.054
GTCGCAGA | -0.0708 ± 0.1
AACACGCT | 0.185 ± 0.073
AGTGCGAT | 0.4291 ± 0.0025
CCTCACAC | 0.4723 ± 0.0005
AAGAGGTC | -0.128 ± 0.01
CACCTATC | 0.358 ± 0.012
CCTAGCAC | 0.257 ± 0.016
GTCTCTCA | 0.0648 ± 0.045
CGATTTTA | -0.151 ± 0.033
CCACACTC | 0.374 ± 0.015
ACTTACAC | 0.251 ± 0.075
CACACCAA | 0.38 ± 0.017
ACTTGCTG | -0.0473 ± 0.073
ATGTCACG | 0.204 ± 0.017
CGCTCGAC | -0.0351 ± 0.11
ACCAACGA | 0.102 ± 0.0046

Sequence | PBM E-score of 8-mer
CAGCTACG | -0.036 ± 0.0027
AACGCCTT | 0.367 ± 0.041
GCTCGCCA | 0.231 ± 0.017
CCTAACAG | 0.0988 ± 0.11
TCACACCA | 0.4853 ± 0.0026
AACTTCAC | 0.147 ± 0.036
CCTCGTTC | 0.0141 ± 0.013
ACACCCCA | 0.376 ± 0.013
AGTTGCGC | 0.13 ± 0.063
AGTGGCAA | 0.305 ± 0.0085
TCACCTAA | 0.301 ± 0.018
AACCTCCG | 0.0095 ± 0.07
GTGCGAAC | 0.4783 ± 0.00073
AAGTGAAA | 0.209 ± 0.069
GATCGCGC | 0.352 ± 0.025
ATCGAGAC | 0.0132 ± 0.042
CAGCTGCC | -0.0128 ± 0.074
CTCGGGTC | -0.0239 ± 0.0073
ATGTGGAA | 0.0153 ± 0.034
AAAGGTAC | -0.0923 ± 0.05
TCCTCACA | 0.3492 ± 0.0024
CGTGTTTA | 0.123 ± 0.047
TAACCCTA | -0.15553 ± 2.1e-05
ACTCTTTC | 0.0551 ± 0.015

Sequence | PBM E-score of 8-mer
GACAATGA | 0.176 ± 0.0013
GCAGCGAA | 0.104 ± 0.068
GATACCCC | -0.273 ± 0.041
ACTTCACG | 0.312 ± 0.018
GATCCTCA | 0.11 ± 0.055
CGACCCGA | -0.0816 ± 0.051
ATTACTTA | -0.154 ± 0.05
ACTTCACA | 0.357 ± 0.02
AACAACGT | 0.00981 ± 0.00099
CCACCACA | 0.131 ± 0.073
ATGACACC | 0.4599 ± 0.0031
AAAGTGAA | -0.017 ± 0.029
CCACCATC | 0.0489 ± 0.024
AAGGTGCA | 0.35 ± 0.01
CTGCGATC | 0.106 ± 0.1
AGCAAGAT | -0.0318 ± 0.027
ATGCGAGA | 0.172 ± 0.017
CAAGGAAC | -0.142 ± 0.03
CCCGCGAA | 0.371 ± 0.019
CCGATAAA | -0.0119 ± 0.097
CTAGGTTA | -0.16 ± 0.08
GACGCCCA | -0.0155 ± 0.091
